# Source: PubChem BioAssay (National Center for Advancing Translational Sciences (NCATS))
# Compounds with a hit are over-represented: about 12% of the library has one in this group of screens.
# Cycloheximide cs – Cycloheximide Counterscreen for Small Molecule Inhibitors of Shiga Toxin. 300,000 compounds, 12% hits. cell reporter, cycloheximide protein synthesis inhibition counterscreen. max response, %; in the data active = max response mostly above about 13%, no sharp cut-off; inactive = mostly below about 14%; note: read at 38.3 µM for the half of the compounds with a filed dose; 0% is about no effect
# Sm TGR inh – qHTS Assay for the Inhibitors of Schistosoma Mansoni Peroxiredoxins; Potency, µM (titrated, usually from 114 µM), for the others: at the top dose activity change, negative = inhibition, hits mostly inhibitors; purified TGR, DTNB reduction, TNB absorbance 405 nm; Schistosoma mansoni thioredoxin glutathione reductase (TGR), Q962Y6; 360,000 compounds, 3% hits; active = well fitted inhibition curve with a large enough effect; inconclusive = small, poorly fitted or top-dose-only effect; inactive = no such curve, though single readings can be large or run the other way; note: potency is the fitted concentration of half-maximal effect; % is set by controls: 0 for no effect and ±100 for the full control effect; nearly all actives have a fitted effect of over 60% in size
#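 Kinetic colorimetric format: TGR-catalysed, NADPH-driven DTNB reduction monitored via TNB absorbance. Enzyme dispensed at 20 nM; compound exposure 15 min at room temperature before reaction start.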
# Shiga toxin inh – A qHTS for Small Molecule Inhibitors of Shiga Toxin. 290,000 compounds, 9.2% hits. inhibition, % at 38.7 µM. Vero cells, Shiga toxin protein synthesis inhibition reporter; in the data active = inhibition mostly above about 28%, no sharp cut-off; inactive = mostly below about 43%; note: 0% is about no effect
# FMDV antiviral – High Throughput Screening for Foot and Mouth Disease Virus Antivirals. FMDV antiviral cell-based qHTS. Potency, µM (titrated, usually from 57.9 µM), for inactives: at the top dose activity change, negative = inhibition, hits mostly inhibitors. 410,000 compounds, 1.2% hits. AID 1159524, 2015; calls by dose curve; tested in HEK293T cells; note: read-out not given here; potency is the fitted concentration of half-maximal effect; % is set by controls: 0 for no effect and ±100 for the full control effect; nearly all actives have a fitted effect of over 45% in size
# The depositor's hits bear a star; ? = inconclusive; nt = not tested or not shown; + = active, no number; [ ] = remark or other dose.
SMILES,Cycloheximide cs,Sm TGR inh,Shiga toxin inh,FMDV antiviral
CCCOC(=O)c1cccc(NC(=O)C(C)(C)C)c1,18*,1%,32*,34%
Fc1cccc(Cl)c1CN1CCN(c2nc3ccccc3s2)CC1,53*,-3%,159*,-10%
Cc1ccc(S(=O)(=O)C2(C(=O)Nc3ccc(Cl)c(C(F)(F)F)c3)CC2)cc1,nt,6%,nt,-2%
O=C(Nc1ccc(NC(=S)NC(=O)c2cccs2)cc1)c1ccco1,-2,-34%[57.1 µM],18,-12%
COc1ccc(CNC(=O)C2CCN(S(=O)(=O)c3cccc4nonc34)CC2)cc1OC,nt,7%,nt,-17%
O=C(COc1ccccc1[N+](=O)[O-])N1CCC(c2nc3ccccc3o2)CC1,nt,4%,nt,-6%
Cn1ccsc1=NC(=O)c1ccc(CS(C)(=O)=O)cc1,12,4%,39*,10%
CC(C)c1ccc2c(c1)C1Cc3ccccc3C1N2 (centres undefined),56*,7%,42*,3%
COc1ccc(SC[C@H](CC(C)C)N2CCN(CCc3ccccc3)CCC2=O)cc1,13*,?,44*,1%
CC(=O)[C@@]1(O)CC[C@H]2[C@@H]3C[C@H](C)C4=CC(=O)CC[C@]4(C)[C@H]3CC[C@@]21C,-3,-3%,6,28µM*
CCOc1ccc(NC(=O)c2cnc3sc(N4CCOCC4)nn3c2=O)cc1,nt,-1%,nt,-4%
Cc1cccc(OCCn2c(-c3ccc(Cl)cc3)nc3ccccc3c2=O)c1C,nt,6%,nt,-24%
Cc1cccc2c1cnn2C(=O)Nc1ccccc1Cl,35*,-9%,63*,43%
C[C@@H](C(=O)Nc1ccc2c(c1)OCO2)n1c(=O)[nH]c2ccccc2c1=O,14,-23%,29*,11%
COc1ccc(-c2cc(C(=O)N3CCOCC3)no2)cc1OC,29*,-32%,129*,95%
CCn1cc(C(=O)N(C)Cc2ccccc2)c(=O)c2cc(S(=O)(=O)N3CCc4ccccc4C3)ccc21,nt,19%,nt,26%
C(=N\Nc1ncnc2sc3c(c12)CCC3)/c1cccs1,-4,9%,-20,nt
O=C(COC(=O)c1ccc(Cl)nc1)Nc1nnc(-c2ccccc2)o1,nt,-1%,nt,-2%
COc1cc(O)oc1C=Nc1ccccc1,27*,-13%,109*,24%
COc1cccc(C(=O)N/N=C(/CCC(=O)O)c2ccccc2)c1,52*,8%,+,-12%
O=C(Cn1c(=O)nc(-c2ccccc2)c2cc(Cl)ccc21)Nc1ccc(F)c(Cl)c1,nt,2%,nt,15%
Cc1ccc(Nc2sc(C(=O)c3ccccc3)c(N)c2S(=O)(=O)c2ccccc2)cc1Cl,nt,7%,nt,-23%
CCOC(=O)c1csc(-n2nc(C)cc2C(F)(F)F)n1,33*,5%,38,13%
COc1cc(CN2CCN(C(=O)c3cccc4ccccc34)CC2)cc(OC)c1O,-2,6.3µM*,nt,-8%
O=C(Cc1ccccc1)NNC(=O)Nc1cccc(Cl)c1,-3,4%,-33,39%
SMILES,Cycloheximide cs,Sm TGR inh,Shiga toxin inh,FMDV antiviral
COc1cccc(-c2n[nH]c3c2CCC3)c1,22*,17%,52,14%
Cc1ccccc1CNC(=O)C(=O)NCC(c1ccc2c(c1)OCO2)N1CCOCC1 (centres undefined),nt,0%,nt,-3%
CC(C)n1cc(/C=N/Nc2ccc(C(=O)O)cc2)c2ccccc21,58*,-19%,54*,3.5µM*
Cc1cc(C)cc(-n2ccnc2SCC(=O)Nc2ccccc2F)c1,nt,13%,nt,?
Cc1ccccc1NC(=O)n1ncc2cc(Cl)ccc21,21*,-8%,29,40%
COc1ccc(Cl)cc1C(=O)Nc1ccc2c(c1)OCO2,44*,7%,87*,15%
Cc1cccc(CSc2ccc3nnc(CCNS(=O)(=O)c4ccccc4)n3n2)c1,nt,-12%,nt,9%
COc1cccc(CNC(=O)c2c(OC)cc(=O)n3c2CCN(C(=O)c2cc(F)cc(F)c2)CC3)c1,nt,nt,nt,6%
CCCCN(CC)C(=O)CCNS(=O)(=O)c1ccc2c(c1)c(=O)n(C)c(=O)n2C,nt,4%,nt,-22%
CCN(CC(=O)Nc1c(F)cccc1F)C(=O)CNC(=O)c1ccc(C)s1,51*,3%,65*,3%
CCOC(=O)c1csc(NC(=O)C2CCCCC2)n1,26*,-1%,59*,16%
COc1ccc2oc3ccc(OC)cc3c(=O)c2c1,22*,10%,156,51%
COc1ccc(NC(=O)CCCN2C(=O)CCn3nc(-c4cn(C)c5ccccc45)cc32)cc1,nt,1%,nt,-25%
Cc1cc(C(=O)Nc2ccc(N3CCCC3)c(Cl)c2)ccc1[N+](=O)[O-],47*,5%,31*,2%
N/C(=N\OC(=O)c1ccc2c(c1)OCO2)c1ccncc1,35*,7%,44,18%
CC1(C)CC2CC(C)(CN2S(=O)(=O)c2cccc(C(N)=O)c2)C1 (centres undefined),nt,4%,nt,0%
CCOC(=O)c1ccc(-c2ccc(CO)o2)cc1,34*,35µM*,84*,19%
CCN1CCN(Cc2nc3cc(NC(=O)c4cc(OC)c(OC)c(OC)c4)ccc3n2CC)CC1,nt,-3%,nt,3%
Cc1ccc(CNC(=O)CCc2nc(-c3cccs3)no2)cc1,-2,0%,-13,2%
COc1cccc(NC(=O)CN(C)C(=O)c2csc3c2CCCC3)c1,nt,0%,nt,-22%
COC1=C(Nc2ccc(OC)cc2)C(=O)c2ccccc2C1=O,52*,-1%,133*,31%
O=C(O)c1ccc2c(c1)C(=O)N(NC(=O)c1ccccc1)C2=O,31*,18%,61*,nt
COc1cc(/C=N/NC(=O)c2cc(-c3ccc4c(c3)OCO4)n[nH]2)ccc1O,16*,-8%,36,-20%
O=S(=O)(c1ccc(Cl)c(NC(=S)Nc2cccc(O)c2)c1)N1CCOCC1,-1,11µM*,28,8%
O=C(CCS(=O)(=O)c1ccc(Cl)cc1)NCCN1C(=O)S/C(=C\c2ccccc2F)C1=O,34*,6%,67*,-11%
SMILES,Cycloheximide cs,Sm TGR inh,Shiga toxin inh,FMDV antiviral
CCN(CC)c1ccc(C(=C2C=CC(=[N+](CC)CC)C=C2)c2ccccc2)cc1,-20,nt,-25,3.5µM*
CC1(C)NC(=O)N(CCCCOc2ccc3ccccc3c2Cl)C1=O,54*,-35%,88*,5%
CCCC(=O)N1CCN(c2nc3ccc(F)cc3s2)CC1,nt,0%,nt,-20%
O=C(NCc1ccc2c(c1)CCN2C(=O)c1ccncc1)c1ccc(Cl)cc1,nt,-2%,nt,-24%
CCOC(=O)c1cc2cc(OC)ccc2nc1C,16*,-1%,88*,3%
CN(C)c1ccc(/C=C/C(=O)c2cccc(Br)c2)cc1,64*,1%,127*,35%
CC(C)C(=O)Nc1sc2c(c1C#N)CCCCC2,24*,-21%,62*,27%
CN(C)/C=N/c1nc(Sc2ccc(C(F)(F)F)cc2[N+](=O)[O-])n[nH]1,-1,17%,-11,-18%
COc1ccc(CCNc2cc(C)nc3c(-c4ccccc4OC)cnn23)cc1OC,11,-1%,-10,-1%
Cc1ccccc1CSc1nnc(-c2ccccn2)n1C,26*,12%,90*,23%
